# Assay outcomes from PubChem BioAssay.
# Rows were chosen to be rich in hits. Some 2.9% of all compounds tested hit in one or more screens of this group.
# Peg3 prom inh: Peg3 promoter activity inhibition | HeLa PEG-Prom luciferase reporter, luminescence, overnight | inhibition, % at 20 µM | 360,000 compounds, 1.7% hits | AID 588405;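 active means inhibition of at least 50% at 20 µM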
# CF NFkB inh: blocks PAF-induced NF-kB reporter in cystic fibrosis cells; KKLEB NF-kB-GFP reporter, GFP fluorescence overnight; inhibition, % at 5 µM; 360,000 compounds, 0.86% hits;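 active means at least 50% inhibition at 5 µM, scaled per plate between neutral and stimulator controls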;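 further: PAF is a Pseudomonas aeruginosa culture filtrate used as stimulus; plate controls were PAF-stimulated DMSO wells for no effect and unstimulated DMSO wells for full effect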
# Shn3 inh set2: reduces Shn3 3'UTR luciferase signal in osteoblasts; Clone20 osteoblast Shn3 3'UTR firefly luciferase, 24 h; inhibition, % at 12.5 µM; 360,000 compounds, 0.52% hits; AID 588674;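 active means mean inhibition of at least 75% with every replicate also reaching 75%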;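 further: 0% = median of neutral control wells and 100% = pilot-screen positive control compound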
# EBV LMP1 NFkB: Epstein-Barr LMP1 NF-kappaB reporter inhibition. LMP1-induced NF-kappaB luciferase reporter cells, luminescence. inhibition, % at 12.5 µM. 350,000 compounds, 0.69% hits; in the data active means inhibition above about 41%;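 further: 0% = neutral control wells and 100% = reference inhibitor control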
# KKLEB cytotox: counter-screen for CF NF-kB inhibitors: cytotoxicity; KKLEB CF airway cells viability, ATPlite luminescence, overnight; stronger effect = lower value; cells stimulated with P. aeruginosa culture filtrate; activity change (cytotoxicity), % at 5 µM; 360,000 compounds, 0.36% hits; AID 602141;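 active means corrected activity change at or below -50% at 5 µM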
# HIF-2a block: blocks HIF-2a reporter activity | 786-0 RCC cells HIF-2a reporter, luciferase luminescence, overnight | inhibition, % at 18.8 µM | 360,000 compounds, 0.72% hits | AID 624352;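 active means inhibition of the luminescence signal of 40% or more relative to plate controls, in a single-dose primary screen at 18.75 µM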
# * marks the source's active call; other numbers are inactive results; x = not tested or not shown.
SMILES,Peg3 prom inh,CF NFkB inh,Shn3 inh set2,EBV LMP1 NFkB,KKLEB cytotox,HIF-2a block
CCCC(=O)NC(c1ccco1)c1cc([N+](=O)[O-])c2cccnc2c1O (centres undefined),38,57*,1,-3,-11,11
Cc1cc(C(=O)CSc2nc3ccccc3[nH]2)c(C)n1CC1CCCO1 (centres undefined),102*,14,74,34,-28,-56
COc1ccccc1CN1CCNC(=O)C1CC(=O)N(C)Cc1ccon1 (centres undefined),9,-4,-7,5,-37,15
O=C(COC(=O)c1ccc2ccccc2n1)Nc1ccccc1F,9,-27,-2,-7,12,5
CCn1c(=O)c2ccccc2n2c(SCC(N)=O)nnc12,4,3,-10,-5,2,14
CC12CNCC(C)(CN(C(c3ccccc3)c3ccccc3)C1)C2,81*,5,-55,2,-6,-1
CC(C)C[C@H]1CN=C(N(C)C)N1CC1CCCCCC1,-9,-2,87*,-8,13,-7
CCOc1ccc(N2C(=O)CC(Sc3nnnn3-c3ccccc3)C2=O)cc1 (centres undefined),96*,49,92*,8,1,-1
CC1C/C(=C\c2cccnc2)C(=O)/C(=C/c2cccnc2)C1 (centres undefined),107*,105*,71,92*,-96*,93*
COc1ccc(-c2nc(SCC(=O)Nc3nccs3)c(-c3ccc(Cl)cc3)[nH]2)cc1,52*,10,23,-9,-16,-2
O=C(Nc1ccc(N2CCOCC2)c(Cl)c1)c1c(F)c(F)c(F)c(F)c1F,52*,32,18,-14,-16,29
Cc1ccc2c(c1)c1c3n2CCN(C(=O)CN2CCN(C)CC2)C3CCC1 (centres undefined),18,13,12,-14,-1,-2
CCN1/C(=C/c2ccc3ccccc3[n+]2CC)C=Cc2ccccc21,87*,-42,91*,53*,-7,66*
O=C(c1ccc(F)cc1)N(C(=O)c1ccc(F)cc1)c1ncccn1,-9,-7,4,-3,10,1
Cc1ccc(NS(=O)(=O)c2ccc3c(c2)n(C)c(=O)n3C)cc1C,27,-13,30,-13,4,31
Cc1c([N+](=O)[O-])c(C(=O)NC2CCCCC2)nn1C,19,-2,4,-2,3,5
CCOC(=O)N1CCN(c2ncnc3c2[nH]c2ccc(F)cc23)CC1,32,-10,x,38,8,22
Nc1ccc(-c2cc(-c3ccc(N)cc3)nc(-c3ccccc3)n2)cc1,21,16,6,8,0,-1
NC(Cc1ccc(Cl)cc1)c1csc(Nc2cc(Oc3ccccc3)ncn2)n1 (centres undefined),108*,20,33,x,-6,0
N/C(Cc1ccc([N+](=O)[O-])cc1)=N\OC(=O)c1ccc2ccccc2c1,81*,16,-2,-18,-8,-66
O=C(Nc1ccc(CN2CCS(=O)(=O)CC2)cc1)c1ccc(Cl)cc1,-38,-17,7,7,0,-63
NC(=O)C1=C[C@@H](c2csc3ccccc23)C[C@@H](OCCCCO)O1,-4,5,11,4,-10,20
O=[N+]([O-])c1cccc(S(=O)(=O)Nc2nc3ccccc3nc2Nc2cccc(S(=O)(=O)N3CCCCC3)c2)c1,50,61*,25,28,-55*,56*
C[C@]12C=CC(=O)C=C1CC[C@@H]1C2C(O)C[C@@]2(C)C1CC[C@]2(O)C(=O)COC(=O)CCC(=O)NC(CC(=O)O)C(=O)O (some centres undefined),-13,77*,-7,10,44,23
Clc1ccc(C(c2ccccc2)N2CCNCC2)cc1 (centres undefined),-22,3,-19,-4,-11,-4
COc1cccc(Nc2nc(C(N)Cc3ccc(C(F)(F)F)cc3)cs2)n1 (centres undefined),100*,5,9,x,-12,13
Oc1ccccc1C(Nc1nccs1)c1ccc2cccnc2c1O (centres undefined),47,-6,93*,5,0,20
O=C(CCCc1nc(-c2ccc(Cl)cc2)no1)NC1CCCC1,17,24,66,26,-21,13
O=[N+]([O-])c1ccc(CSc2ccc(S(=O)(=O)N3CCCCC3)cn2)cc1,12,16,49,-2,-2,-3
CCCn1ncc(CN2CCC(C(=O)Nc3cccc(-c4cccc(F)c4)c3)CC2)c1C,60*,-8,33,3,-8,23
